Many of the other results were omitted from the sample, so hits are more common in it than they were.
TDP1 cell CPT – qHTS for Inhibitors of human tyrosyl-DNA phosphodiesterase 1 (TDP1): qHTS in cells in presence of CPT. 420,000 compounds, 12% hits. AID 686979, 2013. Potency, µM (highest dose often 46.2 µM), inactives show top-dose activity change, negative = growth inhibition, most hits filed as inhibitors. chicken DT40 Tdp1-/-;hTDP1 cells + 20 nM CPT, ATP luminescence, 48 h; further: potency means the concentration at half of the fitted maximal effect; nearly all actives have a fitted effect of over 55% in size
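Chicken DT40 Tdp1-/- cells complemented with human TDP1, 400 cells/well, exposed to compounds plus 20 nM camptothecin for at least 48 h at 37 C; viability read as ATP content by CellTiter-Glo luminescence.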
DT40 TDP1 no CPT – qHTS for Inhibitors of human tyrosyl-DNA phosphodiesterase 1 (TDP1): qHTS in cells in absence of CPT; 420,000 compounds, 15% hits; DT40 Tdp1-/- hTDP1 cells, no CPT, ATP luminescence, 48 h; Potency, µM (highest dose often 46.2 µM), for inactives: at the top dose activity change, negative = growth inhibition, hits mostly inhibitors; AID 686978, 2013; further: potency means the concentration at half of the fitted maximal effect; nearly all actives have a fitted effect of over 55% in size
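Luminescent ATP content (CellTiter-Glo) served as the growth readout. Knockout chicken DT40 cells expressing human TDP1 were exposed to compounds without camptothecin for a minimum 48 hr at 37 °C.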
HT1080-NT tox – qHTS for induction of synthetic lethality in tumor cells producing 2HG: qHTS for the HT-1080-NT fibrosarcoma cell line. HT-1080-NT fibrosarcoma viability, CellTiter-Glo ATP luminescence, 48 h. Potency, µM (doses to about 46.1 µM), inactives show at the top dose activity, negative = less viability, usual class: cytotoxic. 360,000 compounds, 1.6% hits;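 further: NT is the 2HG producing partner of a matched IDH1 knockdown line; potency means the concentration at half of the fitted maximal effect; 0% = DMSO-treated cells and -100% = media-only wells without cells; nearly all actives have a fitted effect of over 55% in size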
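Toxicity toward the 2HG-producing NT line was scored as %Activity, normalised to DMSO and no-cell wells, from CellTiter-Glo luminescence after 48 hours' treatment.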
HT1080 IDH1KD tx – qHTS for induction of synthetic lethality in tumor cells producing 2HG: qHTS for the HT-1080-IDH1KD cell line; 360,000 compounds, 2% hits; HT-1080 IDH1 knockdown viability, ATP luminescence, 48 h; Potency, µM (series often up to 46.1 µM), for inactives: top-dose activity, negative = toxicity, hits mostly cytotoxic;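 further: potency means the concentration at half of the fitted maximal effect; 0% = DMSO wells and -100% = cell-free medium wells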
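Luminescent ATP read-out (CellTiter-Glo, 10 min at room temperature) after 48 h compound exposure at 37 °C gave viability of IDH1-knockdown HT-1080 cells. Activity was normalised to DMSO and cell-free wells, then fitted as concentration-response curves.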
IL-1B inflam inh – qHTS for Inhibitors of Inflammasome Signaling: IL-1-beta AlphaLISA Primary Screen; THP-1 LPS/ATP IL-1B secretion, AlphaLISA, 16 h; hits give low values; activity change, % at 57.5 µM; 360,000 compounds, 4.7% hits; AID 743279, 2014; in the data active means activity change below about -50%; inconclusive means mostly about -30% to -49%
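THP-1 cells pretreated 1 hr with compounds (up to 57.5 uM final), then stimulated with LPS (250 ng/mL final) plus ATP (1.25 mM final); secreted IL-1B measured by AlphaLISA after 16 hr, decreased signal indicating inhibition.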
12-LOX inh – Primary qHTS assay for inhibitors of human arachidonate 12S-lipoxygenase (ALOX12): Round 2; AID 1671190, 2021; Polyunsaturated fatty acid lipoxygenase ALOX12 (Homo sapiens), P18054; Potency, µM (doses to about 108 µM), without a hit: top-dose activity change, negative = inhibition, usual class: inhibitors; purified 12hLO, xylenol orange hydroperoxide absorbance; 580,000 compounds, 1.1% hits; further: potency means the concentration at half of the fitted maximal effect
Target sequence (P18054 whole entry, looked up): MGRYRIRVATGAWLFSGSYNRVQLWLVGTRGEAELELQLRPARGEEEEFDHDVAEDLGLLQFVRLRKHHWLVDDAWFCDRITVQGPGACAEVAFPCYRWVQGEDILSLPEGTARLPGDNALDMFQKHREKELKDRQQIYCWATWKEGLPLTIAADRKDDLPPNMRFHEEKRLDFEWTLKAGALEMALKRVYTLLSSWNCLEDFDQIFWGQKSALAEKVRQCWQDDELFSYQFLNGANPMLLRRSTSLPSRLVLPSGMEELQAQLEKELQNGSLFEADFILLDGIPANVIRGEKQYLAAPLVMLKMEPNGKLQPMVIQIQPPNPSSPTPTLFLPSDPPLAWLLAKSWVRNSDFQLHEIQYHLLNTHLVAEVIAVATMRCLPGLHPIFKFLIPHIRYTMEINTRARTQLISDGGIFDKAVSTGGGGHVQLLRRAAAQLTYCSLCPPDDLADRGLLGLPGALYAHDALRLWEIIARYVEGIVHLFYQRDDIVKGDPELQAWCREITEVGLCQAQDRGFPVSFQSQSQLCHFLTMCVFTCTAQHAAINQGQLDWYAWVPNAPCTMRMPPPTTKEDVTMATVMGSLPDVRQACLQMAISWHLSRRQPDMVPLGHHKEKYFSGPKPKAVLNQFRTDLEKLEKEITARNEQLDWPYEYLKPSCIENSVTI
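Purified human 12hLO at 150 nM in 25 mM Hepes, 0.01% Triton X-100, pH 7.0, preincubated 15 min at room temperature with compound. Reaction started with 40 uM arachidonic acid, 30 min at room temperature. Hydroperoxide measured by Fe-xylenol orange, 573/405 nm absorbance ratio.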
* marks the source's active call; other numbers are inactive results; ? = inconclusive; · = no result shown; [ ] = another dose, or the depositor's remark. Unless noted, the call rests on the fitted dose curve; in most records, active means well fitted curve in the direction sought with a large enough effect; inconclusive means small, poorly fitted or top-dose-only effect, or another doubt; inactive means no such curve, though single readings can be large; an effect the other way counts as inactive or inconclusive. Unless noted, on the % scale 0 is the no-effect control and ±100 the full control effect.

SMILES	TDP1 cell CPT	DT40 TDP1 no CPT	HT1080-NT tox	HT1080 IDH1KD tx	IL-1B inflam inh	12-LOX inh
CC1(C)CC(N(Cc2ccc(F)cc2)C(=O)c2ccc(F)cc2)CCO1 (centres undefined)	-22%	?	5%	6%	-14	4%
CCOC(=O)C(=CNNc1ccccc1)C(=O)OCC	4.6µM*	16µM*	-5%	-28%	-15	?
CN(C)/C=C/C(=O)/C=C/c1ccc(Cl)cc1	-2%	?	12µM*	?	-100*	?
O=C(c1ccncc1)N(CCc1ccccc1)Cc1cccs1	·	·	·	·	·	-6%
N#C/C(=C/c1ccc(OC(F)F)cc1)C(=O)Nc1cc(Cl)ccc1Cl	·	·	·	·	·	-17%
O=C(NCCCc1nc2ccccc2n1Cc1ccc(Cl)cc1)C1CCCCC1	16µM*	21µM*	·	·	·	-13%
COCCC1=NN(C(=O)c2ccncc2)C(O)(C(F)(F)F)C1 (centres undefined)	·	·	·	·	·	-2%
COc1cc(-n2ccnc2SC)c(Cl)cc1Cl	?	18µM*	-7%	-12%	12	0%
COC(=O)C1=CN(Cc2ccccc2)C=C(C(=O)OC)C1c1cc(F)ccc1F	-19%	?	-16%	-22%	-23	85%
CCN(CC)c1ccc2c(C)cc(=O)oc2c1	0%	-9%	·	·	2	-12%
Cc1ccc(-n2ncc(C(=O)NC3CC3)c2C2CCN(C(=O)OC(C)(C)C)CC2)cc1	-18%	-3%	15%	18%	36	1%
O=C(NC1CCc2ccccc21)c1cc(Br)ccc1Cl (centres undefined)	·	·	·	·	·	23%
NC(CCc1ccccc1)c1csc(Nc2ccc(C(=O)NCCO)cc2)n1 (centres undefined)	?	23µM*	-11%	-29%	-15	-12%
CCOC(=O)c1cc(-c2ccc3c(c2)OCCO3)nc2c1c(C)nn2CCC#N	?	12µM*	-9%	-3%	0	-5%
O=C(CSc1nc2ccccc2[nH]1)Nc1ccc(N2CCOCC2)cc1	12µM*	12µM*	9%	1%	-12	419%
COc1ccccc1C1=CC(=O)C[C@H](c2ccc(Cl)cc2)C1	15µM*	?	?	?	-54*	-8%
O=C(Nc1cccnc1)C(Cc1ccccc1)n1cccc1 (centres undefined)	?	-15%	-8%	-13%	0	19%
CCOC(=O)c1cnc(-n2nc(C)cc2C)nc1Nc1cccc(C(=O)O)c1	-10%	-22%	0%	0%	15	?
CC1CCN(CC(=O)NCCC2=CCCCC2)CC1	·	·	·	·	·	22%
NC(CCc1ccccc1)c1csc(Nc2ccc(C(=O)c3ccccc3)cc2)n1 (centres undefined)	16µM*	18µM*	?	?	?	?
COCCN(Cc1ccccc1)C(=O)c1cc(S(=O)(=O)N2CCCCCC2)ccc1OC	?	?	-3%	3%	-11	11%
O=S(=O)(N=C1SCCS1)c1ccccc1	·	·	·	·	·	37%
C=CCOc1c(Br)cc(/C=N/NC(=O)Cc2ccc(C(F)(F)F)cc2[N+](=O)[O-])cc1OC	12µM*	13µM*	-19%	-7%	29	1%
